ROS inducer – ROS inducers in U2OS cancer cells, primary screen, cell-based, H2DCF-DA fluorescence. U2OS ROS induction. ROS induction (% of piperlongumine), % at 10 µM. 46,000 tested, 2% active; in the data active means ROS induction above about 79%, passing the limit was not always enough;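 further: 0% = DMSO vehicle median and 100% = reference compound median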
YB-1 expr inh – inhibitors of YB-1 gene expression, primary screen, cell-based, fluorescence; U2OS, qRT-PCR YB-1 vs CDIP delta delta Cp, 16 h; active compounds read high; zero = DMSO, each unit about twofold; delta delta Cp (YB-1 minus CDIP) (no concentration beside the values); 30,000 tested, 0.37% active;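 active means delta delta Cp rounded down to an integer at or above 3, about 3 SD of DMSO wells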;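 further: higher means less YB-1 transcript or more CDIP transcript relative to DMSO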
The depositor's hits bear a star; . = not tested or not shown. Only some compounds are listed: those with a hit (about 2.1% of all), similar ones and a draw of the others.

SMILES | ROS inducer | YB-1 expr inh
CSc1ncc(Cl)c(C(=O)Nc2sc3c(c2C(=O)NCc2ccco2)CCC3)n1 | -3.8 | .
COc1ccc(N2CCN(CCNC(=O)c3nnc(-c4ccc5c(c4)OCO5)o3)CC2)cc1 | -4.4 | .
COC(=O)c1sc2nc(C)cc(C(F)(F)F)c2c1N | 3.8 | .
O=C(O)c1cc(-c2ccccc2)nc2ccccc12 | 1.8 | -0.112
O=C(NCc1ccccc1)C1CCN(C(=O)c2ccccc2)CC1 | -3.3 | .
CN(C)c1ccc(/C=C2/C(=O)Nc3ccccc32)cc1 | 9.2 | -0.299
CCOc1cc2[nH]c(=S)n(CCCC(=O)O)c(=O)c2cc1OCC | 5.3 | .
CC1=C(C(=O)OCc2ccccc2)C(c2cccc(O)c2)C2=C(CC(c3ccccc3)CC2=O)N1 (stereo unspecified) | 182.5* | .
Cn1c(SCC(=O)Nc2ccc(Br)c(Cl)c2)nnc1-c1ccco1 | -5.9 | .
COc1ccc(C2NC(c3ccc(OC)cc3)C(C)C(O)(Cc3ccccc3)C2C)cc1 (stereo unspecified) | 12.4 | .
C[C@@H]1CCCCO[C@@H](CN(C)CC2CC2)[C@@H](C)CN([C@H](C)CO)C(=O)c2cc(NS(=O)(=O)c3ccc(F)cc3)ccc2O1 | 12.5 | -0.292
C[C@@H]1CN([C@H](C)CO)C(=O)c2cccc(NC(=O)c3cnccn3)c2O[C@H]1CN(C)Cc1ccc(Oc2ccccc2)cc1 | 21.0 | -0.193
NC(=O)c1c(NC(=O)c2cnn3c(C(F)F)cc(-c4ccccc4)nc23)sc2c1CCC2 | 11.6 | .
Cc1ccc(-c2nnc(N3CCOCC3)c3ccccc23)cc1S(=O)(=O)NC(C)(C)CO | -6.6 | .
CCc1ccc(NC(=O)c2cc3ccccc3oc2=O)cc1 | 1.7 | .
C[C@H]1CN([C@@H](C)CO)C(=O)c2cc(NC(=O)Nc3cccc4ccccc34)ccc2O[C@@H]1CN(C)Cc1ccc2c(c1)OCO2 | 120.1* | 0.343
C[C@H]1CN([C@@H](C)CO)C(=O)c2cccc(NC(=O)c3cnccn3)c2O[C@H]1CN(C)Cc1ccc(-c2ccccc2)cc1 | 42.9 | 0.46
CCC(Sc1nc2cc(OC)c(OC)cc2c(=O)n1Cc1ccco1)C(=O)Nc1ccc(C)cc1 (stereo unspecified) | 3.6 | .
O=C(O)c1cccc(CN2CCN(c3ccccc3)CC2)c1 | -5.7 | 0.121
C[C@H]1CN([C@@H](C)CO)C(=O)Cc2cc(NC(=O)Nc3ccc(F)cc3)ccc2O[C@H]1CN(C)S(=O)(=O)c1cn(C)cn1 | -5.4 | 8.08*
C[C@H](CO)N1C[C@H](C)[C@H](CN(C)S(=O)(=O)c2cccs2)OCc2cn(nn2)CCCC1=O | 27.8 | -0.466
C[C@@H]1CN([C@H](C)CO)C(=O)c2cccc(NC(=O)CCCCCC(=O)Nc3ccccc3N)c2O[C@H]1CN(C)Cc1ccc(-c2ccccc2)cc1 | 125.7* | -0.351
COCCOC(=O)N1C(=O)[C@@]2(c3cc(C#Cc4ccc(OC)cc4)ccc31)[C@H](C(N)=O)[C@H]1C(=O)O[C@H](c3ccccc3)[C@H](c3ccccc3)N1[C@@H]2c1ccccc1OCCO | 37.7 | 9.54*
C[C@@H]1CN([C@H](C)CO)C(=O)c2cccc(NC(=O)c3ccc(-c4nccs4)cc3)c2O[C@@H]1CN(C)Cc1ccc(-c2ccccc2)cc1 | 31.5 | -0.232
Cc1ccc(OCCN2CCN(c3cc(C)c(C#N)c4nc5ccccc5n34)CC2)cc1 | 100.2* | .
SMILES | ROS inducer | YB-1 expr inh
CC(C)NC(=O)Nc1ccc2c(c1)CC(=O)N([C@@H](C)CO)C[C@@H](C)[C@@H](CN(C)C(=O)Nc1ccc3c(c1)OCO3)O2 | 111.1* | -0.031
C[C@H]1CN([C@@H](C)CO)C(=O)Cc2cc(NC(=O)CCN3CCOCC3)ccc2O[C@H]1CN(C)Cc1ccc(Cl)c(Cl)c1 | -2.8 | 0.229
Cc1cc(C)cc(N(C(C)C(=O)Nc2cccc(C(F)(F)F)c2)S(C)(=O)=O)c1 (stereo unspecified) | 9.7 | .
O=C(O)CCN1C(=O)/C(=C/c2ccccn2)SC1=S | 7.0 | .
C[C@H](CO)N1C[C@H](C)[C@H](CN(C)C(=O)Nc2ccc(F)cc2)Oc2ncc(-c3cccc(C(F)(F)F)c3)cc2C1=O | 91.4* | 0.0571
Cc1ccc(S(=O)(=O)N(C)C[C@H]2OCCCC[C@@H](C)Oc3ccc(NC(=O)Nc4ccc(C(F)(F)F)cc4)cc3C(=O)N([C@H](C)CO)C[C@@H]2C)cc1 | 21.9 | 0.0858
COCCn1c(C)cc(C=C2C(=O)N(C)C(=S)N(C)C2=O)c1C | 26.2 | -0.186
COc1ccc(C#Cc2cnc3c(c2)C(=O)N([C@H](C)CO)C[C@H](C)[C@H](CN(C)C(=O)Nc2ccccc2)O3)cc1OC | 37.2 | -0.0559
COc1cccc(S(=O)(=O)N(C)C[C@@H]2Oc3ncc(-c4cccc(F)c4)cc3C(=O)N([C@H](C)CO)C[C@@H]2C)c1 | 6.3 | 0.215
CCCn1c(=O)c2c(nc3n2CCCN3Cc2ccco2)n(C)c1=O | 11.6 | .
CCC(Sc1nnnn1-c1ccccc1)C(=O)Nc1sc2c(c1C#N)CCCC2 (stereo unspecified) | 95.3* | 0.182
Cc1ccc2c(c1)c1c(n2CCC(=O)O)C(=O)CCC1 | 0.7 | .
COc1ccc(S(=O)(=O)N(C)C[C@@H]2Oc3ccc(N(C)C)cc3CC(=O)N([C@H](C)CO)C[C@H]2C)cc1 | 95.5* | -0.406
COc1cc(-c2nnc(SCC(=O)c3cccc([N+](=O)[O-])c3)n2-c2ccccc2)cc(OC)c1OC | 95.1* | .
COc1ccc2c(c1OC)C(=O)N1c3ccccc3N=C(c3ccc(Br)cc3)CC21 (stereo unspecified) | 56.9 | 9.64*
COc1ccc(OC)c(C2c3cccn3CCN2C(=S)NC(C)(C)C)c1 (stereo unspecified) | 2.7 | .
C[C@H]1CN([C@@H](C)CO)C(=O)Cc2cc(NS(=O)(=O)c3ccc(Cl)cc3)ccc2O[C@H]1CN(C)Cc1ccc(Cl)c(Cl)c1 | 1.5 | 0.368
COc1ccc(C)cc1N(CC(=O)Nc1cccc(Cl)c1Cl)S(C)(=O)=O | 85.4* | .
CCOC(=O)C1CCCN(C(=O)c2ccc3c(c2)NC(=O)c2ccccc2S3)C1 (stereo unspecified) | 4.6 | .
Cc1c(Cl)cccc1NC(=S)NCC(c1ccccc1)c1c[nH]c2ccccc12 (stereo unspecified) | 20.6 | .

High-throughput results as filed in PubChem BioAssay.
